Sampled rows, rich in hits. Any-hit rate of the full collection: about 2.7%.
CendR NRP1 mod: NRP-1/CendR interaction modulation | O14786 | 0.85% of 360,000 active | inhibition, % at 25 µM | FAM-RPARPAR peptide binding to NRP-1, fluorescence polarization;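 active = inhibition or corrected inhibition above about 18%, plus a signal ratio from 0.5 to 1.5, limit read from the data, passing the limit was not always enough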
ATG4B inh: inhibitors of human ATG4B cysteine protease; ATG4B cleavage of LC3-PLA2, NBD-HPC fluorescence, 1 h; 0.51% of 340,000 active; inhibition, % at 8.33 µM; AID 504462; in the data active = inhibition above about 40%
Target sequence (Q9Y4P1 whole entry, looked up): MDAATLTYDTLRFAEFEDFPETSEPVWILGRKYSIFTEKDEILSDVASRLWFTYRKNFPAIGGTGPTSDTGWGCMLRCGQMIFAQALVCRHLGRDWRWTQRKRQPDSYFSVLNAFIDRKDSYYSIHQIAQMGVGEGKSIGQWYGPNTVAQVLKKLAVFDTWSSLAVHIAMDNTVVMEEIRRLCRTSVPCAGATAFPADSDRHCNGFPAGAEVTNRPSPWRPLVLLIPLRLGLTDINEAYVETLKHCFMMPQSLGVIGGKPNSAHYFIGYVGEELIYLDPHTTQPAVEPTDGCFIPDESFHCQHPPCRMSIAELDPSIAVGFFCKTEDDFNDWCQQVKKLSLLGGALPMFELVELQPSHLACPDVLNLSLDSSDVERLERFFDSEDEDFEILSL
MPTP block: permeability transition pore inhibition | inhibition, % at 10 µM | AID 602449 | isolated mouse mitochondria, Ca2+ swelling absorbance, 30 min | 1.4% of 360,000 active;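 active = inhibition of 50% or more, scaled per plate between neutral and stimulator controls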;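 note: 0% = DMSO wells given calcium and 100% = 1 mM EGTA wells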
F508del corr: correctors of CFTR F508del function in bronchial epithelial cells; CFBE cells, YFP halide quenching; stimulated with forskolin plus potentiator P3; % fluorescence drop versus neutral controls; activity (quench increase), % at 7.58 µM; 0.36% of 350,000 active; AID 720511;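 active = mean added fluorescence quench of at least 8% versus neutral control, with both replicates also reaching 8%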;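 note: cells transiently co-express mutant CFTR-F508del with the halide-sensitive YFP; corrector assay measuring rescue of mutant channel to the surface after 24 h compound exposure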
SKN-1 block: C. elegans SKN-1 inhibition; C. elegans VP596 Pgst-4::GFP/RFP ratio, acrylamide-induced, 24 h; inhibition, % at 21.8 µM; 0.49% of 360,000 active; AID 624304;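 active = interference check ratio from 0.5 to 1.5 plus GFP to RFP signal ratio inhibition reaching or exceeding a fixed threshold, cut at about 30% in these data, passing the limit was not always enough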
ATG4B conf: confirmation of human ATG4B inhibitors; shares compounds with ATG4B inh; ATG4B protease fluorescent substrate cleavage assay; inhibition, % at 8.33 µM; 92% of 320 active; in the data active = inhibition above about 39%
PLA2 ctr: PLA2 (human) inhibition in ATG4B counter-screen | 66% of 1,600 active | purified PLA2, NBD-C6-HPC fluorescence, 45 min | AID 588402 | shares compounds with ATG4B inh | inhibition, % at 8.33 µM; in the data active = inhibition above about 50%
Target sequence (P04054 whole entry, looked up): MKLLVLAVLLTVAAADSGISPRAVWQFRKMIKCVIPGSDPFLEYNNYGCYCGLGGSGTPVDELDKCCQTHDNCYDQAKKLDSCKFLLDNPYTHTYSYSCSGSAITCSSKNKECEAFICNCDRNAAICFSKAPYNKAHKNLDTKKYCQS
* hit, by the source's call.

How did CCc1ccc(-c2nn(Cc3ccccc3)cc2C=O)cc1 do in these assays?
CendR NRP1 mod: -3; ATG4B inh: 68*; MPTP block: 1; F508del corr: -3; SKN-1 block: 8; PLA2 ctr: 83*

How did CN1CCN(c2ccc(S(C)(=O)=O)cc2[N+](=O)[O-])CC1 do in these assays?
CendR NRP1 mod: 1; ATG4B inh: 3; MPTP block: 1; F508del corr: 0; SKN-1 block: 10

How did COC(=O)[C@H]1[C@H](CO)[C@H]2Cn3c(ccc(-c4ccccc4)c3=O)[C@@H]1N2C(=O)c1ccccc1F do in these assays?
F508del corr: -1

Results for CN1CC=C2C(C#N)=C(N)C(C#N)(C#N)C(c3ccncc3)C2C1 (stereo not given) ?
CendR NRP1 mod: 49; ATG4B inh: -12; MPTP block: -2; SKN-1 block: 40*

How did O=c1c2ccccc2nc(/C=C/c2ccccc2O)n1-c1ccccc1O do in these assays?
CendR NRP1 mod: -66; MPTP block: 3; F508del corr: -3; SKN-1 block: 10

How did CCC(C)/C=C(C)/C=C/C1=CC2=C(Cl)C(=O)C(C)(OC(C)=O)C(=O)C2=CO1 (stereo not given) do in these assays?
CendR NRP1 mod: 0; ATG4B inh: 4; MPTP block: 2; SKN-1 block: -14

How did COC(=O)[C@@H]1[C@@H](CO)[C@@H]2Cn3c(ccc(-c4cncnc4)c3=O)[C@H]1N2S(=O)(=O)c1ccccc1C do in these assays?
F508del corr: 1

How did CC=Cc1ccc2n(c1=O)C[C@H]1[C@H](CO)[C@@H](C(=O)N(C)C)N[C@@H]21 (mixture of isomers) do in these assays?
F508del corr: -2

Results for C=CCn1c(O)c(C(CC)=NCCCO)c(=O)[nH]c1=O ?
CendR NRP1 mod: 6; ATG4B inh: -5; MPTP block: -7; SKN-1 block: 12

What do the screens show for `COC(=O)[C@@H]1[C@@H](CO)[C@@H]2Cn3c(ccc(-c4ccccc4)c3=O)[C@H]1N2CC1CCOCC1`?
F508del corr: -1

Results for C/C(=C\c1ccc(N(C)C)cc1)[N+](=O)[O-] ?
CendR NRP1 mod: -2; ATG4B inh: 0; MPTP block: 1; F508del corr: 2; SKN-1 block: 42*

Results for Cc1ccc2c(c1)=NC(=O)/C(=C/c1c(O)[nH]c(=O)[nH]c1=O)C=2 ?
CendR NRP1 mod: -10; ATG4B inh: -6; MPTP block: 4; F508del corr: 4; SKN-1 block: -16

How did CCOc1ccc(NC(=O)c2c(O)[nH]c(=O)[nH]c2=O)cc1 do in these assays?
CendR NRP1 mod: 6; ATG4B inh: 1; MPTP block: -1; F508del corr: -2; SKN-1 block: 14

How did O=C(O)[C@H]1[C@H](CO)[C@H]2Cn3c(ccc(C4=CCCC4)c3=O)[C@@H]1N2C(=O)Cc1ccccn1 do in these assays?
F508del corr: 2

Results for CC1=C2C[C@H]3[C@@H](CC=C4C[C@@H](O)CC[C@@]43C)[C@@H]2CC[C@]12O[C@@H]1C[C@H](C)CN[C@@H]1C2C (stereo not given in full) ?
F508del corr: -2

What do the screens show for `O=C(O)CC1OCC=C2CN3CCC45C6=CC(=O)C(=O)C([N+](=O)[O-])=C6NC4C1C2CC35` (stereo not given)?
CendR NRP1 mod: 25*; ATG4B inh: 7; MPTP block: -1; SKN-1 block: 27

What do the screens show for `CCOC(=O)c1c(-n2c(C)cc(/C=C3\C(=O)NC(=O)N(C)C3=O)c2C)sc2c1CCCC2`?
CendR NRP1 mod: -16; ATG4B inh: 27; MPTP block: 15; SKN-1 block: -1

What do the screens show for `CN(C)c1ccc(/C=C/[N+](=O)[O-])cc1`?
CendR NRP1 mod: -18; ATG4B inh: -8; MPTP block: 11; SKN-1 block: 40*

How did CC=CC(C)=CC(C)C(=O)CC(O)CC1CC(=O)NC(=O)C1 (stereo not given) do in these assays?
CendR NRP1 mod: -1; MPTP block: 1; F508del corr: 10*; SKN-1 block: -9

How did COC(=O)[C@H]1[C@H](CO)[C@H]2Cn3c(ccc(-c4ccccc4)c3=O)[C@@H]1N2CCc1ccccc1 do in these assays?
F508del corr: 1

Results for O=P(Oc1ccc(-c2ccccc2)cc1)(N1CC1)N1CC1 ?
CendR NRP1 mod: 0; ATG4B inh: -14; MPTP block: -2; F508del corr: 9.9*; SKN-1 block: 3

Results for CN(C)c1ccc(C(=O)c2ccc(N(C)C)cc2)cc1 ?
CendR NRP1 mod: -4; ATG4B inh: -7; MPTP block: -1; SKN-1 block: 42*

How did CC(C)(C)n1c(O)c(C=Nc2ccc3c(c2)CCC3)c(=O)[nH]c1=O do in these assays?
CendR NRP1 mod: -2; ATG4B inh: -1; MPTP block: -2; SKN-1 block: 27*

How did O=C1C(=O)c2ccccc2-c2ccccc21 do in these assays?
CendR NRP1 mod: 6; ATG4B inh: 85*; MPTP block: 3; F508del corr: -7; SKN-1 block: 1; ATG4B conf: 27; PLA2 ctr: -5

What do the screens show for `O=[N+]([O-])c1ccc(N(CCO)CCO)c2c1no[n+]2[O-]`?
CendR NRP1 mod: 4; MPTP block: 21; F508del corr: -11; SKN-1 block: 47*

Results for COC(=O)C1=C(c2cccc(OCc3ccccc3)c2)C[C@@H]2CC[C@H]1N2C ?
CendR NRP1 mod: 7; MPTP block: 3; F508del corr: -1; SKN-1 block: 11

How did O=c1ccc2cc(OC3O[C@H](CO)[C@@H](O)[C@H](O)[C@H]3O)c(O)cc2o1 (stereo not given in full) do in these assays?
CendR NRP1 mod: -9; ATG4B inh: 8; MPTP block: -3; F508del corr: -4; SKN-1 block: 10

What do the screens show for `COC(=O)C1=C(c2ccc(F)cc2OCc2ccccc2)C[C@@H]2CC[C@H]1N2C(=O)NCc1ccccc1Br`?
CendR NRP1 mod: -8; ATG4B inh: 64*; MPTP block: 1; F508del corr: 3; SKN-1 block: 13; PLA2 ctr: 79*

How did Cc1cc(/C=C2\C(=O)NC(=O)N(c3ccc(Cl)cc3)C2=O)c(C)n1-c1sc2c(c1C#N)CCCC2 do in these assays?
CendR NRP1 mod: -145; ATG4B inh: 43*; MPTP block: 4; F508del corr: 1; SKN-1 block: 23; ATG4B conf: 63*; PLA2 ctr: 19

Assay outcomes deposited in PubChem BioAssay by several laboratories.
